Data taken from PubChem BioAssay (Tox21).
Several values for one entry are separate records, joined by “and”; a condition that tells them apart may be missing. Identical values can stand only once. Results filed as inconclusive are left out. A structure can be active in one record and inactive in another. Activity calls are given as the source filed them. Unless noted, calls come from the whole dose curve; as a rule, active = well fitted curve in the direction sought with a large enough effect in the repeat runs; inconclusive = weak or mixed curves; inactive = no such curve, though single readings can be large; an effect the other way counts as inactive or inconclusive.

Tests used:
[1] = qHTS assay to identify small molecule agonists of H2AX - cell viability counter screen (AID 1224847; calls by dose curve; note: top concentration of the series differs between compounds; nearly all actives have a fitted effect of over 30% in size)
Outline: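 Read-out: CellTiter-Glo luminescence, 30 min RT. Cells: wild-type CHO-K1, 1000/well, 10% FBS, plated overnight at 37C. Treatment: 15 concentrations, 3 hr, 37C, 0.76% DMSO.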

[2] = qHTS assay to identify small molecule agonists of the estrogen related receptor (ERR) signaling pathway from Tox21 library (AID 1224849; calls by dose curve; note: nearly all actives have a fitted effect of over 15% in size); conditions: ERR reporter cell line, ONE-Glo luciferase, 18 h; at 92.4 µM (top of the series)
Outline: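 Cells carrying the ERR reporter were plated and allowed to settle for 6 h, exposed to library compounds for 18 h at 37 C, then lysed with ONE-Glo and luminescence measured.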

[3] = A CellTox Green Cytotoxicity Assay to monitor cytotoxicity in HEK293 cells - 0 hour (AID 1224869); note: nearly all actives have a fitted effect of over 50% in size
Outline: (§1)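 Cells (HEK293, 600/well) and dye reagent are dispensed together. After 5 h at 37 C, 23 nL compound is pinned in. Plates stay at 37 C for 40 h with fluorescence read at 0h, 8h, 16h, 24h, 32h and 40h.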

[4] = A CellTox Green Cytotoxicity Assay to monitor cytotoxicity in HEK293 cells - 40 hour (AID 1224871); note: nearly all actives have a fitted effect of over 45% in size
Outline: as §1

[5] = A CellTox Green Cytotoxicity Assay to monitor cytotoxicity in HEK293 cells - 24 hour (AID 1224875); note: nearly all actives have a fitted effect of over 45% in size
Outline: as §1

[6] = A CellTox Green Cytotoxicity Assay to monitor cytotoxicity in HepG2 cells - 24 hour (AID 1224878); note: nearly all actives have a fitted effect of over 45% in size
Outline: (§2)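 Cells and non-lytic dye reagent are dispensed together (600 HepG2 cells/well) and incubated 5 h before DMSO compound transfer. Kinetic fluorescence is then recorded in the same wells during 40 h at 37 C.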

[7] = A CellTox Green Cytotoxicity Assay to monitor cytotoxicity in HepG2 cells - 40 hour (AID 1224879); note: nearly all actives have a fitted effect of over 40% in size
Outline: as §2

[8] = A CellTox Green Cytotoxicity Assay to monitor cytotoxicity in HEK293 cells - 32 hour (AID 1224881); note: nearly all actives have a fitted effect of over 40% in size
Outline: as §1

[9] = A CellTox Green Cytotoxicity Assay to monitor cytotoxicity in HepG2 cells - 0 hour (AID 1224882); note: nearly all actives have a fitted effect of over 35% in size
Outline: as §2

[10] = A CellTox Green Cytotoxicity Assay to monitor cytotoxicity in HepG2 cells - 32 hour (AID 1224883); note: nearly all actives have a fitted effect of over 50% in size
Outline: as §2

[11] = A CellTox Green Cytotoxicity Assay to monitor cytotoxicity in HEK293 cells - 8 hour (AID 1224884); note: nearly all actives have a fitted effect of over 35% in size
Outline: as §1

[12] = qHTS RealTime-Glo MT Cell Viability Assay in HepG2 cells - 24 hour (AID 1224867); note: nearly all actives have a fitted effect of over 50% in size
Outline: (§3)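 HepG2 cells (600/well) were dispensed with RealTime-Glo reagents, incubated 5 h at 37 °C, then treated with compounds in DMSO for up to 40 h. Nonlytic NanoLuc luminescence reflecting viable cells was read at each stated time point.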

[13] = qHTS RealTime-Glo MT Cell Viability Assay in HEK293 cells - 32 hour (AID 1224868); note: top concentration of the series differs between compounds; nearly all actives have a fitted effect of over 50% in size
Outline: (§4)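 HEK293 cells seeded with NanoLuc/prosubstrate reagent, rested 5 h at 37 C, then dosed and kept at 37 C up to 40 h. Nonlytic real-time luminescence from viable cells read at 0, 8, 16, 24, 32 and 40 h.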

[14] = qHTS RealTime-Glo MT Cell Viability Assay in HepG2 cells - 40 hour (AID 1224870); note: nearly all actives have a fitted effect of over 50% in size
Outline: (§5)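 HepG2 cells (600/well) mixed with RealTime-Glo MT reagent, settled 5 h at 37 C/5% CO2 before compound addition. Nonlytic NanoLuc luminescence from viable-cell prosubstrate reduction read repeatedly during 40 h treatment at 37 C.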

[15] = qHTS RealTime-Glo MT Cell Viability Assay in HEK293 cells - 16 hour (AID 1224872)
Outline: as §4

[16] = qHTS RealTime-Glo MT Cell Viability Assay in HEK293 cells - 40 hour (AID 1224874); conditions: RealTime-Glo luminescence; max response: active compounds read low; note: nearly all actives have a fitted effect of over 50% in size; note: potency is the fitted concentration of half-maximal effect
Outline: (§6)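 Real-time viability in HEK293: signal arises when living cells convert a prosubstrate for NanoLuc in the medium, so luminescence tracks viable cell number. Compound (23 nL, DMSO) added 5 h post-seeding; kinetic reads at 0–40 h, 37 C.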

[17] = A CellTox Green Cytotoxicity Assay to monitor cytotoxicity in HepG2 cells - 16 hour (AID 1224876); note: nearly all actives have a fitted effect of over 45% in size
Outline: as §2

[18] = qHTS RealTime-Glo MT Cell Viability Assay in HepG2 cells - 32 hour (AID 1224877); note: nearly all actives have a fitted effect of over 55% in size
Outline: as §3

[19] = qHTS RealTime-Glo MT Cell Viability Assay in HEK293 cells - 0 hour (AID 1224880)
Outline: as §6

[20] = qHTS RealTime-Glo MT Cell Viability Assay in HepG2 cells - 8 hour (AID 1224873); note: nearly all actives have a fitted effect of over 55% in size
Outline: as §5
% is set by controls: 0 for no effect and ±100 for the full control effect.

OC[C@H]1O[C@@](CO)(O[C@H]2O[C@H](CO)[C@@H](O)[C@H](O)[C@H]2O)[C@@H](O)[C@@H]1O
inactive: Potency [1] | activity change, positive = activation [2] 6.61% and 1.2% | outcome [3] | Potency [4] | Potency [5] | Potency [6] | Potency [7] | Potency [8] | outcome [9] | Potency [10] | outcome [11]

CCCCCCOCCO
inactive: Potency [1] | outcome [12] | Potency [13] | outcome [3] | outcome [14] | Potency [4] | Potency [15] | max response [16] -2.7% and 0.672% | Potency [5] | Potency [17] | outcome [18] | Potency [6] | Potency [7] | Potency [19] | outcome [9] | Potency [10] | outcome [11]

OCCOCCN1CCN(C2=Nc3ccccc3Sc3ccccc32)CC1
active: Potency [16] 9.52 µM
inactive: Potency [1] | outcome [12] | Potency [13] | outcome [3] | outcome [14] | Potency [4] | Potency [15] | max response [16] -19.6% | Potency [5] | Potency [17] | outcome [18] | Potency [6] | Potency [7] | Potency [19] | Potency [8] | outcome [9] | Potency [10] | outcome [11]

O=C(O)CC(C(=O)O)C(CC(=O)O)C(=O)O (centres undefined)
inactive: Potency [1] | outcome [12] | Potency [13] | outcome [3] | outcome [14] | Potency [4] | Potency [15] | outcome [20] | max response [16] -2.07% and -0.191% | Potency [5] | outcome [18] | Potency [6] | Potency [7] | Potency [19] | Potency [8] | outcome [9] | Potency [10] | outcome [11]

FC(F)(F)c1ccc(Cl)c(Cl)c1
inactive: Potency [1] | outcome [12] | Potency [13] | outcome [3] | outcome [14] | Potency [4] | Potency [15] | outcome [20] | Potency [5] | Potency [17] | outcome [18] | Potency [6] | Potency [7] | Potency [19] | Potency [8] | outcome [9] | Potency [10] | outcome [11]

C/C=C1/CC2C=CC1C2 (centres undefined)
inactive: Potency [1] | outcome [12] | Potency [13] | outcome [3] | outcome [14] | Potency [4] | Potency [15] | max response [16] 4% and 6.36% | Potency [5] | Potency [17] | outcome [18] | Potency [6] | Potency [7] | Potency [19] | outcome [9] | Potency [10] | outcome [11]

O=C(O)c1cc(C(=O)O)cc(S(=O)(=O)O)c1
inactive: Potency [1] | outcome [12] | Potency [13] | outcome [3] | outcome [14] | Potency [4] | Potency [15] | outcome [20] | max response [16] -1.84% and 1.2% | Potency [5] | Potency [17] | outcome [18] | Potency [6] | Potency [7] | Potency [19] | Potency [8] | outcome [9] | Potency [10] | outcome [11]

O=C(O)c1ccc2c(c1)C(=O)OC2=O
inactive: Potency [1] | outcome [12] | Potency [13] | outcome [3] | outcome [14] | Potency [4] | Potency [15] | outcome [20] | Potency [5] | Potency [17] | outcome [18] | Potency [6] | Potency [7] | Potency [19] | Potency [8] | outcome [9] | Potency [10] | outcome [11]

CCCCCCCCC/C=C/CC1CC(=O)OC1=O (centres undefined)
inactive: Potency [1] | outcome [12] | Potency [13] | outcome [3] | outcome [14] | Potency [4] | Potency [15] | outcome [20] | max response [16] -19.7% and -2.36% | Potency [5] | Potency [17] | outcome [18] | Potency [6] | Potency [7] | Potency [19] | outcome [9] | Potency [10] | outcome [11]

OCc1cccnc1
inactive: Potency [1] | outcome [12] | Potency [13] | outcome [3] | outcome [14] | Potency [4] | Potency [15] | outcome [20] | max response [16] -2.21% and -1.61% | Potency [5] | Potency [17] | outcome [18] | Potency [6] | Potency [7] | Potency [19] | outcome [9] | Potency [10] | outcome [11]

CC(O)COCC(C)O (centres undefined)
inactive: Potency [1] | outcome [12] | Potency [13] | outcome [3] | outcome [14] | Potency [4] | Potency [15] | outcome [20] | max response [16] -1.78% and 1.64% | Potency [5] | Potency [17] | outcome [18] | Potency [6] | Potency [7] | Potency [19] | Potency [8] | outcome [9] | Potency [10] | outcome [11]

COc1cc(Cc2cnc(N)nc2N)cc(OC)c1OC
inactive: Potency [1] | outcome [12] | Potency [13] | outcome [3] | outcome [14] | Potency [4] | Potency [15] | outcome [20] | max response [16] -23% and -15.6% | Potency [5] | Potency [17] | outcome [18] | Potency [6] | Potency [7] | Potency [19] | Potency [8] | outcome [9] | Potency [10] | outcome [11]

O=C=NCCCCCCN=C=O
inactive: Potency [1] | outcome [12] | Potency [13] | outcome [3] | outcome [14] | Potency [4] | Potency [15] | outcome [20] | Potency [5] | Potency [17] | outcome [18] | Potency [6] | Potency [7] | Potency [19] | Potency [8] | outcome [9] | Potency [10] | outcome [11]
